# Results filed as inconclusive are left out. Where a call stands in place of a potency, no number is given. Some compounds were tested as several samples or in several runs, with calls that do not always agree. Active and inactive are the calls of the source. Unless noted, calls come from the whole dose curve; as a rule, active = well fitted curve in the direction sought with a large enough effect in the repeat runs; inconclusive = weak or mixed curves; inactive = no such curve, though single readings can be large; an effect the other way counts as inactive or inconclusive.
# Legend:
# [1] = qHTS assay to identify small molecule agonists of the RXR signaling pathway - cell viability counter screen (AID 1159529); note: nearly all actives have a fitted effect of over 50% in size; note: potency is the fitted concentration of half-maximal effect
# Outline: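 Counter screen: CellTiter-Glo luminescence. Cells: RXR-alpha-UAS-bla HEK 293T. Medium: 2% charcoal-stripped FBS. Treatment: 16 h, 37 C. Reagent incubation: 30 min, RT.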
# [2] = qHTS assay to identify small molecule antagonists of the retinoid acid receptor (RAR) signaling pathway - cell viability counter screen (AID 1159551); note: nearly all actives have a fitted effect of over 35% in size
# Outline: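 Viability of C3RL4 cells is quantified from ATP by luminescence after 6 h treatment at 37 C with compounds and 1 uM retinol.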
# [3] = qHTS assay to identify small molecule antagonists of the retinoic acid receptor (RAR) signaling pathway (AID 1159552; note: nearly all actives have a fitted effect of over 50% in size)
# Outline: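 Antagonism of retinol-induced RARE reporter activity was measured in C3RL4 cells. Exposure to compounds and 1 uM final retinol lasted 6 hr at 37 C, with luminescence as endpoint.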
# [4] = qHTS assay to identify small molecule antagonists of the estrogen related receptor (ERR) signaling pathway from Tox21 library - cell viability counter screen (AID 1224834); note: nearly all actives have a fitted effect of over 30% in size; note: potency is the fitted concentration of half-maximal effect
# Outline: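 In this quantitative HTS format, ERR cells receive compounds in DMSO and are incubated for 17.5 h at 37 C. Live-cell protease activity is then detected with CellTiter-Fluor.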
# [5] = target: Luciferin 4-monooxygenase (Photinus pyralis) (UniProt P08659); test: qHTS assay to identify small molecule inhibitors of firefly luciferase (AID 1224835); note: series mostly up to about 120 µM; nearly all actives have a fitted effect of over 25% in size
# Sequence of Luciferin 4-monooxygenase (Photinus pyralis) (P08659 whole entry, looked up): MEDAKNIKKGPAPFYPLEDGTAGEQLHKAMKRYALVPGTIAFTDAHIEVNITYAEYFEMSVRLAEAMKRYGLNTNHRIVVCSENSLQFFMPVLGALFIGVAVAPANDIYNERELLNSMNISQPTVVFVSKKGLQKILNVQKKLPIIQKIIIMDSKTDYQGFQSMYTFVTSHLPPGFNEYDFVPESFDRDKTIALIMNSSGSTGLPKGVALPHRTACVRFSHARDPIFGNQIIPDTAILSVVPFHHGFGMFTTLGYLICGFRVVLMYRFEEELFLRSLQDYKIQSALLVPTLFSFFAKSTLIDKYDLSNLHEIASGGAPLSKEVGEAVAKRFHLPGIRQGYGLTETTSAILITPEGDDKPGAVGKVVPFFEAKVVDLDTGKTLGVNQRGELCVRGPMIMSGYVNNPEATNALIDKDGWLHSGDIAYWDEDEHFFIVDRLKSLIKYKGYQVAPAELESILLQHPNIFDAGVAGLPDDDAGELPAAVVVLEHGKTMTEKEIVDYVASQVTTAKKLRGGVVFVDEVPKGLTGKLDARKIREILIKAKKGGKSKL
# Outline: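 Biochemical qHTS: compounds run as interplate titrations against purified firefly enzyme, with D-luciferin and ATP each at its KM concentration. Light output recorded by CCD imaging.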
# [6] = qHTS assay to identify small molecule agonists of the constitutive androstane receptor (CAR) signaling pathway - cell viability counter screen (AID 1224836); note: series mostly up to about 92 µM; nearly all actives have a fitted effect of over 45% in size
# Outline: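 Double-stable HepG2 hepatoma cells (hCAR plus CYP2B6-2.2kb) are treated for 23 h at 37 C with test compounds in 15-point concentration series. PK11195 at 0.75 uM final is co-added. Cell viability is quantified by CellTiter-Fluor.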
# [7] = qHTS assay to identify small molecule antagonists of the constitutive androstane receptor (CAR) signaling pathway - cell viability counter screen (AID 1224837); note: series mostly up to about 92 µM; nearly all actives have a fitted effect of over 45% in size
# Outline: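 In quantitative HTS format, compounds at 15 concentrations were applied to HepG2 cells double-transfected with hCAR and CYP2B6-2.2kb under 50 nM CITCO stimulation; live-cell protease activity was read after 23 hr via CellTiter-Fluor.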
# [8] = qHTS assay to identify small molecule antagonists of the estrogen related receptor signaling pathway with the pleiotropic PPARgamma coactivator (PGC) from Tox21 10K library - cell viability counter screen (AID 1224840; active = well fitted cell-killing curve with a large enough effect in the repeat runs, not every such curve was filed as active; note: nearly all actives have a fitted effect of over 40% in size; note: potency is the fitted concentration of half-maximal effect)
# Outline: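 Viability counter screen, PGC/ERR cells: 17.5 h compound exposure at 37 C, CellTiter-Fluor fluorescence endpoint.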
# [9] = target: Thyrotropin receptor (Homo sapiens) (UniProt P16473); test: qHTS assay to identify small molecule agonists of the thyroid stimulating hormone receptor (TSHR) signaling pathway (AID 1224843; calls by dose curve; note: nearly all actives have a fitted effect of over 45% in size)
# Sequence of Thyrotropin receptor (Homo sapiens) (P16473 whole entry, looked up): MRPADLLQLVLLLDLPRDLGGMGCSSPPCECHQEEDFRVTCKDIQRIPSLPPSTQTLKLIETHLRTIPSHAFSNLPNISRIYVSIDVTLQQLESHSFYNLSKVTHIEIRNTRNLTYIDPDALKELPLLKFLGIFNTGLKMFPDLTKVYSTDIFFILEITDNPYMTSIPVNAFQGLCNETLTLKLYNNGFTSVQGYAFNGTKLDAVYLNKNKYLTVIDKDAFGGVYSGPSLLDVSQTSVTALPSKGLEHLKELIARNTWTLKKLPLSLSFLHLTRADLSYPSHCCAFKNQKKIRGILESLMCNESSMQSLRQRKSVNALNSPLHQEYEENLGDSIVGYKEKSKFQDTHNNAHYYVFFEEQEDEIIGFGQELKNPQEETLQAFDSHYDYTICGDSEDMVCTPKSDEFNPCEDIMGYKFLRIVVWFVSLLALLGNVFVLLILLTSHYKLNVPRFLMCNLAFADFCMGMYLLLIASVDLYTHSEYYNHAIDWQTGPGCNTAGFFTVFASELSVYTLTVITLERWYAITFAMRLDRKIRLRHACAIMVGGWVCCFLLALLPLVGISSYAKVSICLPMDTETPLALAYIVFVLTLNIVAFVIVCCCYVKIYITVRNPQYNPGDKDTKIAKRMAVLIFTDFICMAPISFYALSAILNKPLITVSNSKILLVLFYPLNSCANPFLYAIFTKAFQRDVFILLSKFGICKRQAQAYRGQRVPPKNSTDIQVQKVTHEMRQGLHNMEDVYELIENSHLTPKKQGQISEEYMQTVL
# Outline: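 HEK293/TSHR, 800 cells/well; cpd 30 min RT; add cAMP-d2 + anti-cAMP-cryptate, 1 h RT; fluorescence read on plate reader. 15-pt titration, n=3.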
# [10] = qHTS assay to identify small molecule agonists of the hypoxia (HIF-1) signaling pathway - cell viability counter screen (AID 1224844; calls by dose curve; note: nearly all actives have a fitted effect of over 50% in size)
# Outline: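 Same wells as the HIF-1 reporter screen; ME-180 cells carrying HRE-bla, 17 hr treatment at 37C; CellTiter-Glo luminescence read after 30 min at room temperature.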
# [11] = qHTS assay to identify small molecule agonists of H2AX (AID 1224845; active = well fitted activation curve with a large enough effect in the signal ratio in the repeat runs, not every such curve was filed as active; the % refers to the signal ratio)
# Outline: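 Wild-type CHO-K1 cells, plated overnight, exposed 3hr at 37C to 15 concentrations (0.76% DMSO final). Lysed, then HTRF anti-pH2AX (S139) cryptate and anti-H2AX-d2 antibodies, 24 hr room temperature; 665/620 nm emission read.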
# [12] = qHTS assay to identify small molecule agonists of the hypoxia (HIF-1) signaling pathway (AID 1224846; active = well fitted activation curve with a large enough effect in the signal ratio in the repeat runs, not every such curve was filed as active; the % refers to the signal ratio)
# Outline: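 In ME-180 cells bearing an HRE-bla construct, 17 h treatment with DMSO-dissolved compounds at 37C was followed by CCF4-AM loading to quantify reporter induction.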
# [13] = target: Retinoic acid receptor RXR-alpha (Homo sapiens) (UniProt P19793); test: qHTS assay to identify small molecule agonists of the RXR signaling pathway (AID 1159527; calls by dose curve; note: nearly all actives have a fitted effect of over 35% in size; note: potency is the fitted concentration of half-maximal effect)
# Sequence of Retinoic acid receptor RXR-alpha (Homo sapiens) (P19793 whole entry, looked up): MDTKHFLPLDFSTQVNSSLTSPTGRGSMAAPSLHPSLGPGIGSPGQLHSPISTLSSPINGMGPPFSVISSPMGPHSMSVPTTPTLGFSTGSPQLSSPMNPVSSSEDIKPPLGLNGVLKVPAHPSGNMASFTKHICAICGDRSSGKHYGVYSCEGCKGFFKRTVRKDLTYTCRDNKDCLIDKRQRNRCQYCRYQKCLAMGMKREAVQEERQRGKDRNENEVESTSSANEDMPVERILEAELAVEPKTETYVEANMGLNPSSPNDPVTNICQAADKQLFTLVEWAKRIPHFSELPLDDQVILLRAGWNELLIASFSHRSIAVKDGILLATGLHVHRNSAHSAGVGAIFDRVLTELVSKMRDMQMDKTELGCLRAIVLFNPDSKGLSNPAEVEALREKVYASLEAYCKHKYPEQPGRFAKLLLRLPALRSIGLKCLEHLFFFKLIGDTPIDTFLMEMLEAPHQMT
# Outline: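 Compounds in DMSO were added to RXR-alpha-UAS-bla HEK 293T cells kept in 2% charcoal-stripped serum, and incubated 16 hr at 37 C with 5% CO2. Reporter signal came from a 2 hr B/G FRET substrate step.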
# [14] = target: Nuclear receptor subfamily 1 group I member 3 (Homo sapiens) (UniProt Q14994); test: qHTS assay to identify small molecule agonists of the constitutive androstane receptor (CAR) signaling pathway (AID 1224839);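 note: HepG2 cells stably carrying human CAR and a CYP2B6 luciferase reporter; series mostly up to about 92 µM; nearly all actives have a fitted effect of over 15% in size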
# Sequence of Nuclear receptor subfamily 1 group I member 3 (Homo sapiens) (Q14994 whole entry, looked up): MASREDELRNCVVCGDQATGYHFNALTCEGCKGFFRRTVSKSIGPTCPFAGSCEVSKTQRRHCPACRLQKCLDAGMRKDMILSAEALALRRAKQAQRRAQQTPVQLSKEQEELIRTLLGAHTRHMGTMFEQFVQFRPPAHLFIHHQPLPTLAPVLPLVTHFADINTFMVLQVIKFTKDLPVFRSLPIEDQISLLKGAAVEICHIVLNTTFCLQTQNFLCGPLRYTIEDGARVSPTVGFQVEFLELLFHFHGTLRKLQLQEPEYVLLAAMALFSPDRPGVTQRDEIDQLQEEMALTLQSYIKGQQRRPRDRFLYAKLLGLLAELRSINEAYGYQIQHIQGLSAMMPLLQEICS
# Outline: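 Readout: firefly luciferase luminescence via ONE-Glo. System: HepG2 double-stable for hCAR and CYP2B6-2.2kb. Conditions: 15-point compound titration, PK11195 at 0.75 uM final, 24 h incubation.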
# [15] = qHTS assay to identify small molecule antagonists of the estrogen related receptor signaling pathway with the pleiotropic PPARgamma coactivator (PGC) from Tox21 10K library (AID 1224841; call rule not given here; note: actives are mostly falling curves and most rising ones were filed inactive; nearly all actives have a fitted effect of over 50% in size; note: potency is the fitted concentration of half-maximal effect)
# Outline: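 In the PGC/ERR line, DMSO solutions of test chemicals are pin-delivered to 2,000 cells/well six hours after dispensing. Following eighteen hours' incubation, One-Glo reagent is added and luminescence recorded.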
# [16] = qHTS assay to identify small molecule agonists of the estrogen related receptor signaling pathway with the pleiotropic PPARgamma coactivator (PGC) from Tox21 10K library (AID 1224842); note: nearly all actives have a fitted effect of over 15% in size
# Outline: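 PGC/ERR reporter cell line, 2,000 cells per well, incubated 6 h at 37 C before 23 nL compound in DMSO was added. After 18 h at 37 C, One-Glo luminescence read following 30 min at room temperature.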
# [17] = qHTS assay to identify small molecule agonists of the retinoic acid receptor (RAR) signaling pathway (AID 1159553)
# Outline: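 Compounds dissolved in DMSO were pinned onto C3RL4 cells seeded the previous day, and plates were held 6 hr at 37 C. RARE-driven luciferase output was then read by luminescence.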
# [18] = target: Nuclear receptor subfamily 1 group I member 3 (Homo sapiens) (UniProt Q14994); test: qHTS assay to identify small molecule antagonists of the constitutive androstane receptor (CAR) signaling pathway (AID 1224838); note: nearly all actives have a fitted effect of over 40% in size
# Outline: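 CITCO-stimulated (50 nM final) HepG2 cells stably transfected with hCAR and CYP2B6-2.2kb luciferase were exposed to compounds at 15 concentrations for 24 h at 37 C/5% CO2. A luciferase reagent was added and luminescence recorded after 30 min.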
SMILES,Potency [1],outcome [2],Potency [3],Potency [4],Potency [5],Potency [6],Potency [7],Potency [8],Potency [9],Potency [10],Potency [11],outcome [12],Potency [13],Potency [14],Potency [15],outcome [16],Potency [17],Potency [18]
CC(C)(C)[C@@H](O)[C@@H](Cc1ccc(Cl)cc1)n1cncn1,inactive,inactive,inactive,inactive,inactive,inactive,inactive,inactive,inactive,inactive,inactive,inactive,–,–,–,–,–,–
CC(O)COCC(C)O (stereo not given),inactive,inactive,–,inactive,inactive,inactive,inactive,–,inactive,inactive,inactive,inactive,inactive,–,–,–,–,–
CC1=CC(=O)NS(=O)(=O)O1,inactive,inactive,–,inactive,–,inactive,inactive,–,inactive,inactive,inactive,inactive,inactive,inactive,–,–,–,–
O=S(=O)(O)c1ccc2ccccc2c1,inactive,inactive,–,inactive,inactive,inactive,inactive,inactive,inactive,inactive,inactive,inactive,11 µM (active),–,–,–,–,–
FC(F)(F)c1ccc(Cl)c(Cl)c1,inactive,inactive,–,inactive,inactive,inactive,inactive,inactive,inactive,inactive,inactive,inactive,inactive,–,–,–,–,–
CCCCCCCCCCCCc1ccccc1,inactive,inactive,inactive,inactive,inactive,inactive,inactive,inactive,inactive,inactive,inactive,inactive,–,inactive,inactive,inactive,–,–
O=C(O)c1cc(=O)c2c(OCC(O)COc3cccc4oc(C(=O)O)cc(=O)c34)cccc2o1,inactive,inactive,inactive,inactive,inactive,inactive,inactive,–,inactive,inactive,inactive,–,–,inactive,–,–,inactive,inactive
O=C(O)c1ccc2c(c1)C(=O)OC2=O,inactive,inactive,inactive,inactive,inactive,inactive,inactive,–,inactive,inactive,inactive,inactive,–,–,–,–,–,–
CCCCCCCCCCCCCCCO,inactive,inactive,inactive,inactive,inactive,inactive,inactive,–,inactive,inactive,inactive,inactive,–,–,69.1 µM (active) and inactive,inactive,–,–
CC[C@H](C)C(=O)O[C@H]1C[C@@H](C)C=C2C=C[C@H](C)[C@H](CC[C@@H]3C[C@@H](O)CC(=O)O3)[C@H]21,8.83 µM (active),inactive,–,69.6 µM (active) and inactive,inactive,inactive,inactive,69.6 µM (active) and inactive,inactive,inactive,inactive,inactive,–,inactive,inactive,inactive,–,inactive

# Reference: PubChem BioAssay (Tox21)
